Where “and” joins values, the source holds several entries; their conditions need not be identical. Equal entries are not always repeated. Results filed as inconclusive are left out. A call without a number means that no potency is given here. Values without a mark were called inactive. Calls of active or inactive are those of the source. The call rests on the fitted dose curve; in most records, active means well fitted curve in the direction sought with a large enough effect; inconclusive means small, poorly fitted or top-dose-only effect, or another doubt; inactive means no such curve, though single readings can be large; an effect the other way counts as inactive or inconclusive. Where a SMILES comes first, the peptide text is derived from it. [ ]: non-standard residue; d: D form. ξ: configuration not given here. ξPhe(βξ-Me) = CC(c1ccccc1)C(N)C(=O)O; GABA = NCCCC(=O)O
What was measured:
[1] = Primary qHTS for inhibitors of nuclear receptor binding SET domain protein 2 (NSD2) in an isogenic RCH-ACV NSD2 p.E1099K mutant (9B) (AID 1645876)
[2] = Primary qHTS for inhibitors of nuclear receptor binding SET domain protein 2 (NSD2) in an RCH-ACV wild type WT cells (2C) (AID 1645877)
Further: nearly all actives have a fitted effect of over 70% in size.
Potency means the concentration at half of the fitted maximal effect.

Row | Compound | Potency [1] | Potency [2] | activity change, negative = viability loss [1] | activity change, negative = cell killing [2]
1 | OC[C@H]1O[C@@H](Oc2ccccc2)[C@H](O)[C@@H](O)[C@@H]1O | inactive | inactive |  | 
2 | CC(C)=CCC/C(C)=C/CO[C@@H]1O[C@H](CO)[C@@H](OC(=O)/C=C/c2ccc(O)cc2)[C@H](O[C@@H]2O[C@@H](C)[C@H](O)[C@@H](O)[C@H]2O)[C@H]1O | inactive | inactive |  | 
3 | CCC1=CC2CN(C1)Cc1c([nH]c3ccccc13)[C@@](C(=O)OC)(c1cc3c(cc1OC)N(C)[C@H]1[C@@](O)(C(=O)OC)[C@H](OC(C)=O)[C@]4(CC)C=CCN5CC[C@]31[C@@H]54)C2 (stereo partly specified) | 79.6 nM (active) | 31.7 nM (active) |  | 
4 | COc1cc(/C=C/C=O)cc(OC)c1O[C@@H]1O[C@H](CO)[C@@H](O)[C@H](O)[C@H]1O | inactive | inactive |  | 
5 | COC(=O)C1=COC(O[C@@H]2O[C@H](CO)[C@@H](O)[C@H](O)[C@H]2O)[C@H]2[C@@H]1[C@H](OC(=O)CCc1ccc(O)cc1)C[C@]2(C)O (stereo partly specified) | inactive | inactive |  | 
6 | CC(=O)O[C@H]1C[C@@](O)(C(C)C)C2[C@@H](OC(=O)c3ccc(O)cc3)C[C@@]3(C)O[C@H]3C[C@]21C (stereo partly specified) | inactive | inactive |  | 
7 | CC1(O)CCCC2(C)C1CCC13CC(CO)C(CCC12)C3 (stereo unspecified) | inactive | inactive |  | 
8 | COC1=CC(=O)CC(C)C12Oc1cc(OC)cc(O)c1C2=O (stereo unspecified) | inactive | inactive |  | 
9 | O=C1NC(=O)C(c2cn3c4c(cccc24)CCC3)C1c1c[nH]c2ccccc12 (stereo unspecified) | 1030 nM (active) | 916 nM (active) |  | 
10 | CC(C)(O[C@@H]1O[C@H](CO)[C@@H](O)[C@H](O)[C@H]1O)C(OC(=O)/C=C\c1ccc(O)cc1)C(=O)OCc1ccc(O[C@@H]2O[C@H](CO)[C@@H](O)[C@H](O)[C@H]2O)cc1 (stereo partly specified) | inactive | inactive |  | 
11 | COC(=O)C1=CO[C@@H](O[C@@H]2O[C@H](CO)[C@@H](O)[C@H](O)[C@H]2O)C2C1C(=O)C[C@H]2C (stereo partly specified) | inactive | inactive |  | 
12 | CC(CO)C1CCC2(C)CC3C(CO)CC(O)C3C(C)(O)C/C=C/12 (stereo unspecified) | inactive | inactive |  | 
13 | Cc1cc(C)cc(C(=O)NOCCCCCC(=O)NO)c1 | 515 nM (active) | 409 nM (active) |  | 
14 | CC(=O)OC1C(c2ccccc2)CCC(c2ccccc2)C1OC(C)=O (stereo unspecified) | inactive | inactive |  | 
15 | C1CCC[C@H]2CCCN3CC[C@@H](CCCCCC[C@@H]4CCCN5CC[C@@H](CC1)O[C@@H]45)O[C@@H]23 |  |  | -4.42% [at 0.177 µM] | -1.13% [at 0.177 µM]
16 | CC1(C)C2CC=C(COC3OC(COC4OCC(O)(CO)C4O)C(O)C(O)C3O)C1C2 (stereo unspecified) | inactive | inactive |  | 
17 | CC1OC2OC(=O)C3(C)CC4=C(CO)C5=C(CC(=O)C4(C)C(C1=O)C23)C(C)(C)OC(=O)C5 (stereo unspecified) | inactive | inactive |  | 
18 | CC(O)/C=C/C1(O)C2(C)COC1(C)CC(O)C2 (stereo unspecified) | inactive | inactive |  | 
19 | CC(C)c1ccc(CO)cc1O[C@@H]1O[C@H](CO)[C@@H](O)[C@H](O)[C@H]1O | inactive | inactive |  | 
20 | CC(C)c1nnc(-c2ccc(-c3ccccc3)nc2)n1-c1cccc2nonc12 | inactive | inactive |  | 
21 | C/C=C/C1=CC2=C(CO1)C(=O)C(C)(O)C(OC(=O)c1c(C)cc(OC)cc1O)C2 (stereo unspecified) | 16000 nM (active) | 4500 nM (active) |  | 
22 | O=C(c1ccc(/C=C/c2n[nH]c3ccccc23)cc1)N1CCNCC1 | 649 nM (active) and 2.63 µM (active) | 515 nM (active) and 1.86 µM (active) |  | 
23 | CC1(C)CCCC2(C)C1C(O)C=C(CO)C2(O)CO (stereo unspecified) | inactive | inactive |  | 
24 | CC1=C(C(=O)O)/C(=C\CO[C@@H]2O[C@H](CO)[C@@H](O)[C@H](O)[C@H]2O)C(OC(=O)/C=C\c2ccc(O)cc2)C1 (stereo partly specified) | inactive | inactive |  | 
25 | C=C[C@]1(C)C=C2CCC3C(C)(CCC[C@@]3(C)C(=O)O)C2CC1 (stereo partly specified) | inactive | inactive |  | 
26 | COC(=O)CC(O)CC(O)/C=C/c1c(C)ccc2c1C(O)CC(C)C2 (stereo unspecified) | inactive | inactive |  | 
27 | CC1NC(=O)CCCNC(=O)C(Cc2c[nH]c3ccccc23)NC(=O)C(C)NC(=O)C(C(C)C)NC(=O)C(C(C)c2ccccc2)NC(=O)C(C(C)C)NC1=O (stereo not drawn) (cyclo([GABA]AV[ξPhe(βξ-Me)]VAW); configuration not given here) | inactive | inactive |  | 
28 | C#CC[C@H](c1nc2cc(Cl)ccc2c(=O)n1Nc1ccccc1)N(CCCN)C(=O)c1cccc(Cl)c1F | 372 nM (active) | 332 nM (active) |  | 

Source: PubChem BioAssay (NCATS)
